According to PubChem BioAssay (Tox21):
Records with an inconclusive call do not appear. The source made the active and inactive calls. Unless noted, calls follow the shape of the dose curve; as a rule, active = well fitted curve in the direction sought with a large enough effect in the repeat runs; inconclusive = weak or mixed curves; inactive = no such curve, though single readings can be large; an effect the other way counts as inactive or inconclusive.

How the values were obtained:
[1] = A CellTox Green Cytotoxicity Assay to monitor cytotoxicity in HEK293 cells - 32 hour (AID 1224881); also: nearly all actives have a fitted effect of over 40% in size
How it was run: (§1)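 Fluorescence from a DNA-binding dye excluded by viable cells was measured repeatedly in the same HEK293 wells (600 cells/well) during continuous compound exposure at 37 C. Each assay gives one read point: 0, 8, 16, 24, 32 or 40 h.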

[2] = A CellTox Green Cytotoxicity Assay to monitor cytotoxicity in HepG2 cells - 0 hour (AID 1224882); also: nearly all actives have a fitted effect of over 35% in size
How it was run: (§2)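 Real-time cytotoxicity: fluorescence of a cell-impermeant cyanine dye binding DNA of dead HepG2 cells, measured repeatedly (0–40 h) during compound exposure at 37 C. Cells seeded 600/well with reagent, dosed after 5 h.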

[3] = A CellTox Green Cytotoxicity Assay to monitor cytotoxicity in HepG2 cells - 32 hour (AID 1224883); also: nearly all actives have a fitted effect of over 50% in size
How it was run: as §2

[4] = A CellTox Green Cytotoxicity Assay to monitor cytotoxicity in HEK293 cells - 8 hour (AID 1224884); also: nearly all actives have a fitted effect of over 35% in size
How it was run: as §1

[5] = qHTS RealTime-Glo MT Cell Viability Assay in HepG2 cells - 16 hour (AID 1224885); also: nearly all actives have a fitted effect of over 50% in size
How it was run: (§3)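 Luminescence read-out: viable HepG2 cells reduce a prosubstrate to a NanoLuc substrate, giving a signal proportional to live cell number. Reads taken at 0, 8, 16, 24, 32 and 40 h of compound exposure at 37 C.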

[6] = qHTS RealTime-Glo MT Cell Viability Assay in HEK293 cells - 24 hour (AID 1224886); also: top concentration of the series differs between compounds; nearly all actives have a fitted effect of over 50% in size
How it was run: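 Nonlytic real-time viability readout: viable cells convert prosubstrate to NanoLuc substrate, giving luminescence proportional to live cell number. HEK293, 600 cells/well, compound added after 5 h, continuous culture at 37 C.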

[7] = qHTS RealTime-Glo MT Cell Viability Assay in HEK293 cells - 8 hour (AID 1224887); also: top concentration of the series differs between compounds; nearly all actives have a fitted effect of over 50% in size
How it was run: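 Luminescence, which tracks viable cell number through reduction of the prosubstrate to a NanoLuc substrate, was read over continuous 37 C culture. Cells (600/well) were premixed with reagent and rested 5 h before 23 nL of compound in DMSO was pinned.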

[8] = A CellTox Green Cytotoxicity Assay to monitor cytotoxicity in HEK293 cells - 16 hour (AID 1224888); also: nearly all actives have a fitted effect of over 35% in size
How it was run: as §1

[9] = qHTS RealTime-Glo MT Cell Viability Assay in HepG2 cells - 0 hour (AID 1224889); also: nearly all actives have a fitted effect of over 50% in size
How it was run: as §3

[10] = A CellTox Green Cytotoxicity Assay to monitor cytotoxicity in HepG2 cells - 8 hour (AID 1224890); also: nearly all actives have a fitted effect of over 45% in size
How it was run: as §2

[11] = qHTS assay to identify small molecule antagonists of the estrogen receptor alpha (ER-alpha) signaling pathway using the BG1 cell line in the presence of 0.1 nM 17-beta-estradiol - cell viability counter screen (AID 1259241); also: nearly all actives have a fitted effect of over 40% in size
How it was run: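 The cell line endogenously expresses full-length ER-alpha and carries four EREs driving luciferase. Cells are cultured 5 days hormone-free, treated 22 hr with compounds and 0.1 nM estradiol, then viability is read by fluorescence.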

[12] = qHTS assay to identify small molecule antagonists of the androgen receptor (AR) signaling pathway using the MDA cell line in the presence of 0.5 nM R1881 - cell viability counter screen (AID 1259242); also: nearly all actives have a fitted effect of over 45% in size
How it was run: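 Live-cell protease activity was measured by CellTiter-Fluor fluorescence after 30 min. Before that, MDA-kb2 MMTV-luciferase cells had 16 hr at 37C without CO2, exposed to test compounds and 0.5 nM R1881 final.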

[13] = qHTS assay to identify small molecule HDAC inhibitors (AID 1259364); also: top concentration of the series differs between compounds; nearly all actives have a fitted effect of over 45% in size
How it was run: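 Luminescence read after 30 min room-temperature HDAC-Glo incubation measures cellular class I/II HDAC activity. Compounds were applied for 2 hr at 37 C to HCT-116 wild-type cells seeded the day before.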

[14] = qHTS assay to identify small molecule HDAC inhibitors - cell viability counter screen (AID 1259365)
How it was run: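 Viability readout: CellTiter-Glo luminescence. Wild-type HCT-116 cells, 2hr compound treatment following overnight attachment at 37 C.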

[15] = qHTS assay to identify small molecule agonists of the sonic hedgehog signaling (Shh) pathway - cell viability counter screen (AID 1259366); also: nearly all actives have a fitted effect of over 50% in size
How it was run: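 Viability measured fluorometrically (CellTiter-Fluor, 1hr, 37C) in 3T3 Gli1-Luc reporter cells after 23hr compound exposure within a 24hr incubation at 37C/5% CO2.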

[16] = qHTS assay to identify small molecule antagonists of the sonic hedgehog signaling (Shh) pathway - cell viability counter screen (AID 1259367); also: nearly all actives have a fitted effect of over 55% in size
How it was run: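 Fluorescence read-out (CellTiter-Fluor, 1 hr at 37C) taken after 23 hr compound treatment of 3T3 Gli1-Luc cells stimulated with conditioned medium. Cells were seeded at 2,000 per well and pre-incubated 4 hr.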

[17] = qHTS assay to identify small molecule agonists of the sonic hedgehog signaling (Shh) pathway (AID 1259368; calls by dose curve;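 also: NIH/3T3-derived 3T3Gli1-Luc cells carrying a stable Gli1-driven firefly luciferase reporter; series mostly up to about 92 µM; nearly all actives have a fitted effect of over 15% in size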)
How it was run: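 Luminescence was read after 30 min at room temperature with luciferase reagent. Before that, 3T3Gli1-Luc cells (NIH/3T3 clone, stable Gli1-Luc reporter; 2,000/well) were exposed to compounds for 24 hr at 37C, 5% CO2, compounds being added 4 hr post-plating.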

[18] = biological target: Estrogen receptor (Homo sapiens) (UniProt P03372); assay: qHTS assay to identify small molecule antagonists of the estrogen receptor alpha (ER-alpha) signaling pathway using the BG1 cell line in the presence of 0.1 nM 17-beta-estradiol (AID 1259244); also: nearly all actives have a fitted effect of over 50% in size
Sequence of Estrogen receptor (Homo sapiens) (P03372 whole entry, looked up): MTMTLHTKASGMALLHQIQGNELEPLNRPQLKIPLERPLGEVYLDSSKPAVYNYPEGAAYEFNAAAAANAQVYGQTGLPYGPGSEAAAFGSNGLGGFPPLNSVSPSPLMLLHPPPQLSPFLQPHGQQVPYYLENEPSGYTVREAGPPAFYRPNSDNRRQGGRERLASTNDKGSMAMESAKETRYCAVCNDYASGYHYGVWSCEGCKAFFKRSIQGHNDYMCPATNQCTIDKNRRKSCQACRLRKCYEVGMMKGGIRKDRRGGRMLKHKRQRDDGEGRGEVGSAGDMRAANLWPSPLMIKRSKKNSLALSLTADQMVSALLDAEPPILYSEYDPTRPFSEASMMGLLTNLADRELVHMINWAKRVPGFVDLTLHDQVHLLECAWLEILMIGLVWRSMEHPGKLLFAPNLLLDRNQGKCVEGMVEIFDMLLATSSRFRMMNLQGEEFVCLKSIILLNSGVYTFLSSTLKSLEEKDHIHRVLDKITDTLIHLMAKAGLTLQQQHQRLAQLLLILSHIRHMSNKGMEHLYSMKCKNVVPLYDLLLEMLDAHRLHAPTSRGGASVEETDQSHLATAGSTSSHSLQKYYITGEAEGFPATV
How it was run: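 Luciferase luminescence (ONE-Glo, 30 min at room temperature) was read after 22 hr at 37C exposure to compounds plus 17beta-estradiol at 0.1 nM final. Cells were VM7Luc4E2 with endogenous ER-alpha and an ERE-driven luciferase, pre-cultured 5 days in hormone-depleted medium.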

[19] = qHTS assay to identify small molecule phospholipidosis (PLD) inducers (AID 1259344; active = well fitted curve in the direction sought with a large enough effect; an effect the other way counts as inactive or inconclusive)
How it was run: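 Read-out is LipidTOX Red fluorescence (ex 595/em 615) imaged in HepG2 cells after 24 h compound exposure at 37 C, with Hoechst nuclear counterstain (ex 352/em 461) allowing per-cell normalisation.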

[20] = biological target: Androgen receptor (Homo sapiens) (UniProt P10275); assay: qHTS assay to identify small molecule antagonists of the androgen receptor (AR) signaling pathway using the MDA cell line in the presence of 0.5 nM R1881 (AID 1259243); also: nearly all actives have a fitted effect of over 50% in size
Sequence of Androgen receptor (Homo sapiens) (P10275 whole entry, looked up): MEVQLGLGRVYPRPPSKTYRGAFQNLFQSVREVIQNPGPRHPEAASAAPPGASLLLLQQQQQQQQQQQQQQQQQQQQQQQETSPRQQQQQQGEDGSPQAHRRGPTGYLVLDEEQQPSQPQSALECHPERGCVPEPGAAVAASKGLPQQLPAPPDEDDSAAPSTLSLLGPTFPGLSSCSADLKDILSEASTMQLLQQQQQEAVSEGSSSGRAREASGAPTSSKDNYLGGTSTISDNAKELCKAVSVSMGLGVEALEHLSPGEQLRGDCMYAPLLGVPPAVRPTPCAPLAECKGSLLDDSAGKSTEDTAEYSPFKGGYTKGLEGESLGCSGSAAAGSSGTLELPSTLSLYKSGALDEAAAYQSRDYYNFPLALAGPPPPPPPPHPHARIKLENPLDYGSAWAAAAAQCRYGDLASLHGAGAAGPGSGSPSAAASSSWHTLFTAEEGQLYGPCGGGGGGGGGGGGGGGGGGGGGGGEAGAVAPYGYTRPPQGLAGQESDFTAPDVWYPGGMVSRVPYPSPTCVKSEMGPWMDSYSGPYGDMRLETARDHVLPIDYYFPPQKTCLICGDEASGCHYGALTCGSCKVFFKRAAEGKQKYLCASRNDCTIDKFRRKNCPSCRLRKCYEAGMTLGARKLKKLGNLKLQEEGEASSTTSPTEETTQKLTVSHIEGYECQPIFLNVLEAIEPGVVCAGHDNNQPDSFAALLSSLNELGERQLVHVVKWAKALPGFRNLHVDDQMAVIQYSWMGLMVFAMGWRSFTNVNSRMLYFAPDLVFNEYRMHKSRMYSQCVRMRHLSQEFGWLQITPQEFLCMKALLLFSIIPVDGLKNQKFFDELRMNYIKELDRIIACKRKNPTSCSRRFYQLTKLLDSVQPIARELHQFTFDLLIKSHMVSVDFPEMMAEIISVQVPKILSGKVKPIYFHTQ
How it was run: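 Luminescent reporter readout (ONE-Glo, 30 min, room temperature) after 16 hr co-treatment of MDA-kb2 cells with test compounds and 0.5 nM R1881 final, at 37C without CO2. The MMTV-driven luciferase responds to both AR and GR.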
% is scaled to controls: 0 for no effect and ±100 for the full control effect.

O=Cc1ccc(Cl)c(Cl)c1
inactive: Potency [1] | outcome [2] | Potency [3] | Potency [4] | outcome [5] | Potency [6] | Potency [7] | outcome [8] | Potency [9] | outcome [10] | Potency [11] | outcome [12] | Potency [13] | outcome [14] | Potency [15] | Potency [16] | outcome [17]

C=C(C)C(=O)OCC(C)(C)COC(=O)C(=C)C
inactive: Potency [1] | outcome [2] | Potency [3] | Potency [4] | outcome [5] | Potency [6] | Potency [7] | outcome [8] | Potency [9] | outcome [10] | Potency [11] | outcome [12] | Potency [18] | Potency [13] | Potency [15] | Potency [16] | outcome [17]

CCOC(=O)CC(=O)c1ccccc1
inactive: Potency [1] | outcome [2] | Potency [3] | Potency [4] | outcome [5] | Potency [6] | Potency [7] | outcome [8] | Potency [9] | outcome [10] | Potency [11] | outcome [12] | Potency [18] | outcome [14] | Potency [15] | Potency [16] | outcome [17]

CCOC(=O)[C@H](CCc1ccccc1)N[C@@H](C)C(=O)N1C(=O)N(C)C[C@H]1C(=O)O
inactive: Potency [1] | outcome [2] | Potency [3] | Potency [4] | outcome [5] | Potency [6] | Potency [7] | outcome [8] | Potency [9] | outcome [10] | Potency [11] | outcome [12] | Potency [18] | outcome [19] | Potency [13] | outcome [14] | Potency [15] | Potency [16] | outcome [17]

NNc1nnc(NN)c2ccccc12
inactive: Potency [1] | outcome [2] | Potency [3] | Potency [4] | outcome [5] | Potency [6] | Potency [7] | outcome [8] | Potency [9] | outcome [10] | Potency [11] | outcome [12] | Potency [18] | outcome [19] | Potency [13] | outcome [14] | Potency [15] | Potency [16] | outcome [17]

CC(C)C(=O)OCc1cccc(OC(=O)[C@@H]2N3C(=O)[C@@H](NC(=O)Cc4ccccc4)[C@H]3SC2(C)C)c1
inactive: Potency [1] | outcome [2] | Potency [3] | Potency [4] | outcome [5] | Potency [6] | Potency [7] | outcome [8] | Potency [9] | outcome [10] | Potency [11] | outcome [12] | Potency [20] | Potency [18] | Potency [13] | Potency [15] | Potency [16] | outcome [17]

Cc1cccc(C)c1NC(=O)c1ccccc1C(=O)O
inactive: Potency [1] | outcome [2] | Potency [3] | Potency [4] | outcome [5] | Potency [6] | Potency [7] | outcome [8] | Potency [9] | outcome [10] | Potency [11] | outcome [12] | Potency [20] | Potency [18] | outcome [19] | Potency [13] | Potency [15] | Potency [16] | outcome [17]

CCNC(=O)C1CC(C)CCC1C(C)C (stereo not drawn)
inactive: Potency [1] | outcome [2] | Potency [3] | Potency [4] | outcome [5] | Potency [6] | Potency [7] | outcome [8] | Potency [9] | outcome [10] | Potency [11] | outcome [12] | Potency [18] | Potency [13] | outcome [14] | Potency [15] | Potency [16] | outcome [17]

CCCCCCCCCC(C)=O
inactive: Potency [1] | outcome [2] | Potency [3] | Potency [4] | outcome [5] | Potency [6] | Potency [7] | outcome [8] | Potency [9] | outcome [10] | Potency [11] | outcome [12] | Potency [20] | Potency [18] | Potency [13] | outcome [14] | Potency [15] | Potency [16] | outcome [17]

CN(C)C(=O)CNC(=O)Cc1ccccc1
inactive: Potency [1] | outcome [2] | Potency [3] | Potency [4] | outcome [5] | Potency [6] | Potency [7] | outcome [8] | Potency [9] | outcome [10] | Potency [11] | outcome [12] | outcome [19] | Potency [13] | outcome [14] | Potency [15] | Potency [16] | outcome [17]

CN1CCN(CC(=O)N2c3ccccc3C(=O)Nc3cccnc32)CC1
inactive: cytotoxicity increase [1] -2.73% [at 6.97 µM] | cytotoxicity [2] -13.6% [at 6.97 µM] | cytotoxicity increase [3] -13% [at 6.97 µM] | cytotoxicity increase [4] -1.13% [at 6.97 µM] | activity change, negative = cytotoxic [5] 0.498% [at 6.97 µM] | activity change, negative = cytotoxicity [6] 6.44% [at 6.97 µM] | activity change, negative = cytotoxicity [7] 17.8% [at 6.97 µM] | activity change [8] -1.08% [at 6.97 µM] | activity change, negative = cytotoxicity [9] 2.23% [at 6.97 µM] | cytotoxicity increase [10] -13.9% [at 6.97 µM] | activity change, negative = cytotoxicity [11] 5.03% [at 8.39 µM] | viability change, negative = cytotoxic [12] 1.29% [at 8.39 µM] | activity change, negative = inhibition [18] 8.49% [at 8.39 µM] | outcome [19] | activity change, negative = inhibition [13] 0.529% [at 8.39 µM] | viability change, negative = cytotoxic [15] 1.72% [at 8.39 µM] | viability change, negative = cytotoxic [16] 0.196% [at 8.39 µM] | activity change [17] 0.176% [at 8.39 µM]

O=C(NCCN1CCOCC1)c1ccc(Cl)cc1
inactive: Potency [1] | outcome [2] | Potency [3] | Potency [4] | outcome [5] | Potency [6] | Potency [7] | outcome [8] | Potency [9] | outcome [10] | Potency [11] | outcome [12] | outcome [19] | Potency [13] | outcome [14] | Potency [15] | Potency [16] | outcome [17]

C=CCCCCCCCCCCCC
inactive: Potency [1] | outcome [2] | Potency [3] | Potency [4] | outcome [5] | Potency [6] | Potency [7] | outcome [8] | Potency [9] | outcome [10] | Potency [11] | outcome [12] | Potency [20] | Potency [13] | outcome [14] | Potency [15] | Potency [16] | outcome [17]

N[C@@H](CCC(=O)N[C@@H](CS)C(=O)NCC(=O)O)C(=O)O
inactive: cytotoxicity increase [1] 2.25% [at 15.8 µM] | cytotoxicity [2] -0.523% [at 15.8 µM] | cytotoxicity increase [3] -10.1% [at 15.8 µM] | cytotoxicity increase [4] 2.4% [at 15.8 µM] | activity change, negative = cytotoxic [5] 2.53% [at 15.8 µM] | activity change, negative = cytotoxicity [6] 7.83% [at 15.8 µM] | activity change, negative = cytotoxicity [7] 10.5% [at 15.8 µM] | activity change [8] 0.448% [at 15.8 µM] | activity change, negative = cytotoxicity [9] 1.78% [at 15.8 µM] | cytotoxicity increase [10] -6.34% [at 15.8 µM] | activity change, negative = cytotoxicity [11] -2.09% [at 19 µM] | viability change, negative = cytotoxic [12] 1.98% [at 19 µM] | outcome [19] | activity change, negative = inhibition [13] -2.25% [at 19 µM] | activity change, negative = cytotoxicity [14] 2.26% [at 19 µM] | viability change, negative = cytotoxic [15] -6.52% [at 19 µM] | viability change, negative = cytotoxic [16] 0.577% [at 19 µM] | activity change [17] -0.793% [at 18.9 µM]
